# PubChem BioAssay AID492948 (National Center for Advancing Translational Sciences (NCATS), 2010)
# Records with an inconclusive call do not appear. The source made the active and inactive calls. Calls come from the whole dose curve; as a rule, active = well fitted activation curve with a large enough effect; inconclusive = small, poorly fitted or top-dose-only effect; inactive = no such curve, though single readings can be large or run the other way.
# Assay: qHTS Assay for Agonists of the Relaxin Receptor RXFP1: V1B Hit Validation;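 note: counter-screen in HEK293 cells expressing V1B rather than RXFP1 for selectivity; nearly all actives have a fitted effect of over 65% in size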;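 for activation: cAMP accumulation with PDE4 inhibitor Ro 20-1724 present during compound exposure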
# Settings: HEK293 V1B cells, cAMP TR-FRET, 30 min; series mostly up to 115 µM
# Excerpt: NIH Chemical Genomics Center [NCGC]
# NIH Molecular Libraries Probe Production Centers Network [MLPCN]
# Assay Submitter (PI): Alexander Agoulnik
# The relaxin hormone is involved in the variety of biological functions in normal tissues and diseases. The role of relaxin is well-established in female reproduction and parturition, mammary gland and endometrial development, maintenance of myometrial quiescence during pregnancy. Relaxin signaling through its G protein-coupled receptor (GPCR) RXFP1 results in ECM remodeling through regulation of collagen deposition, cell invasiveness, proliferation and overall tissue homeostasis. […] Recombinant human relaxin (rhRlx) is currently being tested in clinical trials as a protective agent in congestive heart failure, in treating severe preeclampsia, and as an anti-fibrotic agent in systemic sclerosis.
# Upon relaxin binding RXFP1 activation leads to the activation of adenylate cyclase (AC) via Gs. cAMP will activate PKA, which phosphorylates many signaling proteins. Thus, detection of cAMP increase is an easy and reliable indication of relaxin receptor activation. To screen for agonists of the relaxin receptor, a HEK293T cell line stably transfected with RXFP1 was used. RXFP1 activation was assayed by changes in cAMP levels as detected with a time-resolved fluorescence energy transfer (TR-FRET) cAMP detection kit.
# This assay measures activation of a cell expressing […], another GPCR targeted by relaxin, to determine the selectivity of compounds for RXFP1.
# NCGC Assay Protocol Summary:
# This is a cell-based assay for cAMP second messenger response to screen for agonists of the RXFP2 receptor. The assay was conducted in the presence of a PDE4 inhibitor (Ro 20174). The cells were lysed and the cAMP levels were measured with a TR-FRET cAMP kit. Presence of cAMP in the cell lysate disrupts binding between the cryptate-labeled anti-cAMP and d2-labeled cAMP pair, leading to a decrease in the TR-FRET signal. Data were normalized to the controls for basal activity (buffer only) and 100% activity (29 nM porcine relaxin). The EC50 values were determined from concentration-response data modeled with the standard Hill equation
# 1536-well assay protocol for the HEK293 V1B cAMP assay:
# (1) Add 3 ul HEK293 RXFP2 cell culture. 2000 cells/well in DMEM/F12, 10% FBS, 1x Pen/Strep (dispensed offline with MultiDrop Combi).
# (3) Add 23 nl compounds in DMSO solution. Final concentration was 0.5 - 58 uM.
# (4) Incubate 30 min at 37C, 5% CO2.
# (5) Add 1 ul cAMP-d2 in lysis buffer (HTRF cAMP HiRange kit, CisBio).
# (6) Add 1 ul anti-cAMP antibody-cryptate in lysis buffer (HTRF cAMP HiRange kit, CisBio).
# (7) Incubate 30 min at room temperature.
# (6) Detect the assay plate in a ViewLux plate reader (PerkinElmer) with Ex=320 nm, Em1=615 nm and Em2=665 nm.
# Keywords: relaxin, RXFP1, RXFP2, G-protein coupled receptor, cAMP, agonist, high throughput screening, MLSMR, MLSCN, NIH Roadmap, qHTS and NCGC
# Potency is the fitted concentration of half-maximal effect.
row,Structure (SMILES),Potency
1,CCc1ccc2n(-c3ccc(OC)cc3)c([S-])c(C(=O)Nc3cc(C)cc(C)c3)[n+]2c1,30.8 µM (active)
2,CCC(=O)Nc1ccc(NC(=O)CSc2nc3c(c(=O)n(C)c(=O)n3C)n2CC)cc1,38.9 µM (active)
3,O=C(O)CSc1ccnc2cc(Cl)ccc12,21.8 µM (active)
4,Nc1cc2ccncc2c2ccccc12,inactive
5,CC1CCN(S(=O)(=O)c2ccc3nc(N4CCN(c5ccccc5)CC4)ccc3c2)CC1,13.8 µM (active)
6,O=C(O)CNC(=O)c1ccccc1NC(=O)c1ccco1,inactive
7,O=C(NC1CCCCCC1)c1cc2c(=O)n3ccccc3nc2s1,38.9 µM (active)
8,Cc1cc2nc3ccc(=[N+](C)C)cc-3sc2cc1N,inactive
9,Cc1ccc2[nH]c3c(=S)nc[nH]c3c2c1,6.15 µM (active)
10,Cc1ccccc1NC(=O)c1ccccc1NC(=O)c1ccco1,inactive
11,Cc1ccc(-n2c(=S)[nH]c3sc4c(c3c2=O)CCC4)cc1,6.15 µM (active)
12,COc1ccc(CNC(=O)CN2C(=O)NC(C)(c3cccc(Br)c3)C2=O)cc1 (stereo not given),inactive
13,Cc1ccc(-c2ccc3nnc(SCC(=O)NCC4CCCO4)n3n2)cc1 (stereo not given),inactive
14,O=[N+]([O-])c1cc2c(c(CSc3nnc4ccccn34)c1)OCOC2,12.3 µM (active)
15,O=C(O)c1ccc(N=C2NC(=O)C(CO)(CO)S2)cc1,inactive
16,COc1ccc(Cl)cc1-c1n[nH]c(=S)o1,4.35 µM (active)
17,O=C(Nc1ccccc1C(=O)N1CCOCC1)c1ccco1,inactive
18,CCOC(=O)c1sc(=NC(=O)c2ccc(S(=O)(=O)N(C)c3ccccc3)cc2)n(C)c1C,30.8 µM (active)
19,CC(C(=O)OCC(=O)N(C)C1(C#N)CCCCC1)N1C(=O)c2ccccc2C1=O (stereo not given),13.8 µM (active)
20,O=C(Nc1ccccc1C(=O)NCc1ccccc1)c1ccco1,inactive

row,Structure (SMILES),Potency
1,CC(C)(C)C(=O)Nc1ccccc1C(=O)NCc1ccco1,inactive
2,O=C(Nc1ccccc1C(=O)N1CCCCC1)c1ccco1,inactive
3,O=C(Nc1ccccc1C(=O)NCCc1ccccc1)c1ccco1,inactive
4,COc1cccc(CNC(=O)c2ccc(CS(=O)Cc3ccc(C)cc3)o2)c1 (stereo not given),inactive
5,CCN(CC)c1ccc(S(=O)(=O)N2CCOCC2)cc1NC(=O)CSc1nncn1C,12.3 µM (active)
6,Cc1ccccc1NC(=O)CNc1ccccc1C(=O)NCc1ccco1,inactive
7,Nc1c(Cl)cc(-c2[nH]c3cc(C(=O)NCCO)ccc3c(=O)c2O)cc1Cl,34.6 µM (active)
8,CC1(C)Cc2nc3sc4c(SCC(=O)NC(c5ccccc5)c5ccccc5)ncnc4c3cc2CO1,3.46 µM (active)
9,O=C(OCc1nc2ccsc2c(=O)[nH]1)c1cccc(S(=O)(=O)N2CCOCC2)c1,34.6 µM (active)
10,NS(=O)(=O)c1ccc(CCNC(=O)C2CCN(c3ncnc4c3nc3n4CCCCC3)CC2)cc1,38.9 µM (active)
11,COc1ccc(S(=O)(=O)Nc2ccccn2)c(C)c1C,inactive
12,COc1ccc(CN2C(=O)c3cccnc3C2=O)cc1S(=O)(=O)N1CCCCC1C (stereo not given),8.68 µM (active)
13,CC[N+](CC)(CCCCS(=O)(=O)[O-])CCNP1(=O)C=C(c2ccccc2)OC(c2ccccc2)=C1,38.9 µM (active)
14,Nc1c(S(=O)(=O)O)cc(NC(=O)c2ccccc2)c2c1C(=O)c1ccccc1C2=O,inactive
15,CC(C)Oc1ccc(S(=O)(=O)N2CCOCC2)cc1NC(=O)c1cc([N+](=O)[O-])ccc1N1CCOCC1,37.5 µM (active)
16,CCOC(=O)CCCCC(=O)c1[nH]c(=O)[nH]c1CSc1nnc2c3cc(Br)ccc3n(C)c2n1,10.9 µM (active)
17,CCN(CC)C(=O)c1cc(Cl)ccc1NC(=O)c1ccco1,inactive
18,COc1ccc(/C=C2/SC(=O)N(CCC(=O)Nc3ccc(C)cc3)C2=O)cc1OC,inactive
19,COc1ccc(NC(=O)CCCc2nnc3n(C)c(=O)c4sccc4n23)cc1,43.6 µM (active)
20,Cc1ccc(C(=O)Nc2ccccc2C(N)=O)o1,inactive
